An excerpt weighted towards active compounds, which were near 2.9% of everything screened.
Glyco luc inh = blocks N-linked glycosylation in D54 reporter cells. D54 ERlucT glycosylation luciferase reporter, 24 h; percent of 100 nM tunicamycin response. reporter increase, % at 12.5 µM. hit rate 0.23% among 360,000. AID 588692;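 active = mean luciferase reporter signal, scaled so untreated is 0 and the glycosylation-blocking control 100, at or above a set limit in every replicate; inconclusive = mean reaches the limit but not every replicate does; inactive = mean below the limit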;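 note: luciferase carries N-glycosylation sites so blocking glycosylation raises the light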
Wnt act = Wnt/beta-catenin pathway activation; hit rate 1.2% among 300,000; AID 743398; activation, % at 9.35 µM; Wnt/beta-catenin reporter cell assay, activator, plate reader; in the data active = activation above about 30%, passing the limit was not always enough; inconclusive = no clear call, values can overlap the other calls
PvdQ acylase = P. aeruginosa PvdQ acylase inhibition | inhibition, % at 10 µM | hit rate 0.063% among 340,000 | purified PvdQ acylase, fluorescence plate reader; in the data active = inhibition above about 30%, passing the limit was not always enough; inconclusive = no clear call, values can overlap the other calls
Vif imaging = inhibitors of HIV Vif | HEK293T cells, Vif self-association by quenched fluorescence, imaging, 24 h | inhibition, % at 7.49 µM | hit rate 0.35% among 340,000; in the data active = inhibition above about 50%, passing the limit was not always enough; inconclusive = no clear call, values can overlap the other calls; inactive = below about 31%
esBAF inh = blocks esBAF chromatin remodeling in mouse ES cells; Bmi1-luciferase knock-in reporter, 24 h; 100% = twice the neutral-well signal; reporter increase, % at 12.5 µM; hit rate 2% among 350,000; in the data active = activation above about 40%; inconclusive = no clear call, values can overlap the other calls;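 note: a rise in the Bmi1 reporter signal indicates esBAF inhibition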
MITF TRPM1 HTS = increases MITF-driven TRPM1 promoter luciferase signal | hit rate 0.75% among 300,000 | activation, % at 12.5 µM | AID 588334 | SK-MEL-5 TRPM1-promoter luciferase, 24 h; % of positive control, neutral wells = 0;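 active = mean activation of at least 80% with every replicate also reaching 80%; inconclusive = mean reaches 80% but some replicate falls short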
Hits are given with their value; . = inactive; ? = inconclusive; / = not tested or not shown.

SMILES	Glyco luc inh	Wnt act	PvdQ acylase	Vif imaging	esBAF inh	MITF TRPM1 HTS
O=C(c1ccc2c3n(nc2c1)-c1ccc(Cl)cc1CO3)N1CCCCC1	.	?	.	.	47.4	102.6
COc1ccc(-c2nnc(N(C)C(=O)c3cccnc3)s2)cc1	.	41.0	.	.	.	.
CS(=O)(=O)Nc1ccc2c(c1)[C@@H]1C[C@@H](CC(=O)NC3CCCC3)O[C@@H](CO)[C@@H]1O2	/	/	/	/	.	/
COc1ccc(OC)c(Nc2cc(C)nc3ccc(C)cc23)c1	.	.	.	.	.	.
Cc1ccccc1Nc1nn2c(=O)c3ccccc3nc2s1	.	35	.	.	.	.
O=C(Nc1ccc(Cl)cc1)c1ccc2snnc2c1	.	.	.	.	56.7	.
O=C(CN1CCOCC1)Nc1ccc(-c2nc3ccccc3[nH]2)cc1	.	/	.	.	/	84
CN(CCO)S(=O)(=O)c1ccc2c(c1)C(=NNC(N)=O)c1cc(S(=O)(=O)N(C)CCO)ccc1-2	.	46	.	.	.	.
COc1ccc(OC)c(S(=O)(=O)Nc2ccc3c(c2)n(C)c(=O)n3C)c1	28	.	.	.	.	.
O=C(CSCC(=O)N1CCOCC1)Nc1nc(-c2ccc3c(c2)OCO3)cs1	.	.	.	/	53.7	/
Cc1ccc(S(=O)(=O)Nc2cccc3c2O[C@H](CN(C)C(=O)Nc2ccc(F)cc2)[C@@H](C)CN([C@H](C)CO)C3=O)cc1	/	/	/	/	.	/
C[C@H](CO)N1C[C@H](C)[C@@H](CN(C)S(=O)(=O)c2ccc(F)cc2)OCCCC[C@H](C)Oc2ccc(NC(=O)Cc3ccccc3)cc2C1=O	/	/	/	/	.	/
Fc1ccc(/C=N/NC2=Nc3cccc4cccc2c34)cc1	.	58	.	.	/	.
C[C@H](CO)N1C[C@H](C)[C@H](CN(C)S(=O)(=O)c2ccc(F)cc2)Oc2ccc(NC(=O)C3CC3)cc2CC1=O	/	/	/	/	.	/
COc1ccc(NC(=O)Cc2ccccc2F)cc1S(=O)(=O)N1CCCCC1	.	.	.	.	45	.
Cn1nc(-c2ccc(C(=O)NCCO)cc2)c2ccccc2c1=O	.	.	.	.	/	.
CC(C)c1ccccc1NC(=O)c1ccc2ncsc2c1	.	.	.	.	.	.
Cc1nn(C(=O)CNC(=O)c2ccccc2)c(C)c1C	.	.	.	.	/	.
C[C@H]1CN([C@@H](C)CO)S(=O)(=O)c2ccc(-c3cccc(C#N)c3)cc2O[C@H]1CN(C)C(=O)c1ccc(F)cc1	/	/	/	/	.	/
O=C(C[C@@H]1CC[C@@H]2[C@H](COC[C@H](O)CN2Cc2ccc(Cl)cc2)O1)Nc1nccs1	/	/	/	/	.	/
COC(=O)c1cccc(NC(=O)CSc2nnc(-c3ccco3)o2)c1	.	.	.	58	.	.
Cc1ccc(N(C(=O)c2csnn2)C(C(=O)NC(C)(C)C)c2ccncc2)cc1 (stereo not drawn)	.	.	.	.	.	.
O=C([C@H]1[C@H](CO)[C@H]2Cn3c(ccc(C4=CCCC4)c3=O)[C@@H]1N2C(=O)c1ccncc1)N1CCOCC1	/	/	/	/	.	/
C[C@@H]1CN([C@@H](C)CO)C(=O)c2c(c3ccccc3n2C)-c2ccccc2CO[C@@H]1CN(C)C(=O)Nc1ccc2c(c1)OCO2	/	/	/	/	50	/
CCOC(=O)Nc1ccc2c(c1)C(=NNC(N)=S)c1ccccc1-2	.	.	.	.	.	.
SMILES	Glyco luc inh	Wnt act	PvdQ acylase	Vif imaging	esBAF inh	MITF TRPM1 HTS
O=C(COc1ccccc1)Nc1nc2ccccc2[nH]1	.	?	.	.	49	.
COc1cccc(-c2csc(NC(=O)C3CC3)n2)c1	.	?	.	.	61.1	119.5
N#CC(=C1CCCC1)c1nc(-c2ccccc2)cs1	.	/	.	.	/	120.6
O=C(Cc1ccc(Cl)cc1)N1CCc2ccccc2C1	.	?	.	.	46	/
CC(C)NC(=O)Nc1cccc2c1O[C@@H](CN(C)Cc1ccc(-c3ccccc3)cc1)[C@@H](C)CN([C@@H](C)CO)C2=O	/	/	/	/	.	/
Cc1cc2ncc(-c3ccc(Cl)cc3)cn2n1	.	.	.	.	?	91
O=c1c2ccccc2oc2cc(-c3ccc(CN4CCOCC4)cc3)ccc12	.	?	.	.	77	?
N#CCCN(C(=O)c1cc2c(s1)-c1ccccc1S(=O)(=O)C2)c1ccccc1	.	.	.	.	.	.
Cc1ccc(C)c(Nc2nc(N)c3ccccc3n2)c1	.	33.1	.	.	/	.
Oc1c(C(c2ccccn2)N2CCCCC2)cc(Cl)c2cccnc12 (stereo not drawn)	.	59	.	.	/	.
O=C(CCCOc1ccccc1)Nc1ccccc1C(F)(F)F	.	/	.	.	.	.
CCOC(=O)N1CCN(C(=O)c2cccc(S(=O)(=O)Nc3ccc(OC)cc3)c2)CC1	.	.	.	.	/	.
Nn1c(SCc2ccccc2)nnc1-c1ccccn1	.	/	.	.	43.3	/
O=C(O)/C=C/C(=O)c1ccc2c(c1)CCc1ccccc1-2	.	.	.	.	44	.
CCOC(=O)c1cnn(-c2ccccc2)c1NC(=O)CN1CCCCC1	.	40.7	.	.	.	/
Cc1ccc(NC(=O)c2cc(-c3cccc(O)c3)on2)cc1C	.	.	.	.	49	.
CC(C)Oc1ccc(C(=O)NC2CCS(=O)(=O)C2)cc1 (stereo not drawn)	.	/	.	.	.	.
CN1CCN(C(=O)C[C@H]2CC[C@@H]3[C@H](COC[C@@H](O)CN3Cc3ccc(Oc4ccccc4)cc3)O2)CC1	/	/	/	/	.	/
CNC[C@H]1Oc2ccc(NS(=O)(=O)c3c(C)noc3C)cc2C(=O)N([C@@H](C)CO)C[C@@H]1C	/	/	/	/	.	/
CCOC(=O)c1cnc(SCCc2ccccc2)nc1N	.	37	.	?	42	95
O=C(O)c1ccccc1C(=O)NC1CCCc2ccccc21 (stereo not drawn)	.	.	.	/	.	.
C[C@H]1CCCCO[C@@H](CN(C)C)[C@@H](C)CN([C@@H](C)CO)C(=O)c2cc(NS(=O)(=O)c3cccs3)ccc2O1	/	/	/	/	.	/
Clc1ccccc1OCc1nnc(-c2ccccc2Br)o1	.	/	.	.	115	99
O=C(O)c1ccc(NC(=S)NC(=O)c2ccc3ccccc3c2)cc1	.	.	.	.	40.8	.
CO[C@@H]1CN(C)C(=O)c2ccc(NC(C)=O)cc2OC[C@H](C)N(Cc2cncnc2)C[C@@H]1C	/	/	/	/	.	/
SMILES	Glyco luc inh	Wnt act	PvdQ acylase	Vif imaging	esBAF inh	MITF TRPM1 HTS
O=C(/C=C/NNC(=O)c1ccccc1O)c1ccccc1	.	.	.	.	61	.
CN1C(=O)c2cc(NC(=O)C3CC3)ccc2OC[C@@H]2O[C@@H](CC(=O)NC3CCC3)CC[C@H]21	/	/	/	/	.	/
COc1ccccc1OCCCOc1ccc([N+](=O)[O-])cc1Cl	.	.	.	.	56	/
CCCCn1cnc2c(cnn2-c2ccc(F)cc2)c1=O	.	/	.	.	/	.
COc1ccc(C(=O)NCCn2cc(SCC(=O)N3CCOCC3)c3ccccc32)cc1	.	/	.	.	42	.
O=C(CCN1CCOCC1)c1ccccc1	.	.	.	.	.	.
Cc1ccccc1-c1nnc(CS(=O)(=O)c2ccccc2)o1	.	.	.	.	.	103
O=C(CNC(=O)c1ccc(Br)o1)Nc1cccc(-c2cnc3ccccc3n2)c1	26	/	.	.	.	.

Screening results deposited in PubChem by Broad Institute.
